Source: PubChem BioAssay
The list is not random: actives were taken first. Their share in the collection is about 4%.
MITF TRPM1 inh – reduces MITF-dependent TRPM1 promoter luciferase signal | SK-MEL-5 TRPM1 promoter luciferase, 24 h | 0.83% of 330,000 active | AID 488899 | inhibition, % at 12.5 µM;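 active means mean inhibition across replicates of 60% or more, whatever share of single replicates reaches that level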
esBAF inh – inhibitors of esBAF chromatin remodeling in mouse ES cells; Bmi1-luciferase knock-in reporter, 24 h; 100% = twice the neutral-well signal; reporter increase, % at 12.5 µM; 2% of 350,000 active; AID 602393; in the data active means activation above about 40%;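 further: 0% = median of the plate's neutral control wells and 100% = double that signal; a rise in the Bmi1 reporter signal indicates esBAF inhibition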
MITF act – increases MITF-driven TRPM1 promoter luciferase signal; activation, % at 12.5 µM; SK-MEL-5 TRPM1-promoter luciferase, 24 h; % of positive control, neutral wells = 0; AID 588334; 0.75% of 300,000 active;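 active means mean activation of at least 80% with every replicate also reaching 80%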;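 further: 0% = neutral control wells and 100% = parthenolide positive control wells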
Wnt act – activates Wnt/beta-catenin signaling in a reporter cell assay. activator, plate reader. activation, % at 9.35 µM. 1.2% of 300,000 active; in the data active means activation above about 30%, passing the limit was not always enough;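 further: 0% = neutral control wells and 100% = positive control wells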
EWS-Fli inh – blocks EWS/Fli oncoprotein-driven transcription; A673 NR0B1-luciferase reporter, viability-normalised; inhibition, % at 12.6 µM; 0.67% of 350,000 active;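 active means mean inhibition of at least 50% after viability correction, with every replicate also passing that limit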;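 further: firefly luciferase signal divided by Alamar Blue viability fluorescence both relative to DMSO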
PAX8 reporter – lowers PAX8-driven luciferase in RMG-I cells; RMG-I TPO-luciferase reporter, SteadyGlo, 24 h; inhibition, % at 12.6 µM; 1.2% of 360,000 active;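 active means mean replicate inhibition at least 60% with every replicate also reaching 60%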;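 further: luciferase light reporting Pax8 driven TPO promoter activity; plate controls were median of neutral control wells for no effect and mitoxantrone controls for full effect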
* = called active by the depositor; ? = inconclusive; / = no result shown.

SMILES	MITF TRPM1 inh	esBAF inh	MITF act	Wnt act	EWS-Fli inh	PAX8 reporter
CN(C)c1ccc(NC(=S)N2CCN(c3ncc(C(F)(F)F)cc3Cl)CC2)cc1	1	/	2	52*	-6	2
O=S(=O)(C/C(=C/CO)S(=O)(=O)c1ccccc1)c1ccccc1	78*	-53	/	/	/	/
CC(=O)CC1c2ccccc2C=C(c2ccsc2)N1c1ccc(-c2cccs2)cc1 (centres undefined)	/	/	/	-5	17	75*
O=C(Nc1ccc(-c2nnc3n2CCCCC3)cc1)c1ccco1	-9	/	7	0	-15	-10
COc1ccc(CNc2nc3c(c(=O)n(Cc4ccc(Br)cc4)c(=O)n3C)n2C)cc1	24	-2	-26	-7	/	84*
CS(=O)(=O)c1ncc(Cl)c(C(=O)Nc2ccc(OC(F)F)cc2)n1	73*	-35	/	/	/	/
Cc1cc(/C=C2/NC(=S)NC2=O)c(C)n1-c1cccnc1	-8	?	5	/	-29	-20
O=C(/C=C/c1ccccc1)CCN1CCOCC1	-3	/	/	-1	15	29
O=C(N/N=C/c1cccc(F)c1)c1c(O)c2ccccc2[nH]c1=O	42	/	-44	-4	/	-4
C[C@@H]1CCCCO[C@H](CN(C)C(=O)c2ccccc2)[C@@H](C)CN([C@@H](C)CO)C(=O)c2cc(NC(=O)C3CCCCC3)ccc2O1	/	4	/	/	-2	6
CCc1cccc(NC(=O)Nc2cccs2)c1	-75	59*	77	/	/	/
COc1ccc(S(=O)(=O)Nc2ccc3c(c2)C(=O)N([C@H](C)CO)C[C@@H](C)[C@H](CN(C)C(=O)Cc2ccccc2)OCCCC[C@@H](C)O3)cc1	/	11	/	/	10	7
CCCCC1CCC(C(=O)N(CCC(C)C)c2c(N)n(CCCC)c(=O)[nH]c2=O)CC1 (centres undefined)	/	-4	/	-17	0	-15
COCCNC(=O)[C@@H]1[C@@H](CO)[C@@H]2Cn3c(ccc(C4=CCCCC4)c3=O)[C@H]1N2C(=O)C1CCC1	/	-1	/	/	-2	-4
CC(=C/C(=O)O)/C=C/c1ccco1	-11	/	8	5	-7	/
CCN1CCCC(OC(=O)C(c2ccccc2)c2ccccc2)C1 (centres undefined)	3	-1	-3	-3	2	-8
C[C@@H]1CN([C@H](C)CO)C(=O)c2cc(NC(=O)Cc3ccccc3)ccc2O[C@@H](C)CCCCO[C@@H]1CN(C)Cc1ccc2c(c1)OCO2	/	0	/	/	9	26
C/C(=N/N=C/c1ccccc1O)c1ccccc1O	-47	49	56	44*	-23	-176
COc1ccc(S(=O)(=O)/N=C2/NC(=O)/C(=C\c3ccco3)S2)cc1	5	/	-4	/	/	3
O=C(CCNC(=O)c1ccc(Cl)cc1)NC1CCCCCC1	-9	26	10	38*	-17	-31
C[C@H](CO)N1C[C@H](C)[C@H](CN(C)S(=O)(=O)c2cn(C)cn2)Oc2c(NS(C)(=O)=O)cccc2C1=O	/	-17	/	/	20	/
O=C(C[C@@H]1C[C@H]2c3cc(NC(=O)C4CCC4)ccc3O[C@H]2[C@@H](CO)O1)NCc1cccnc1	/	5	/	/	6	-12
CC1(C)CC(=O)C(=Cc2cn(-c3ccccc3)nc2-c2ccc(Cl)cc2)C(=O)C1	-12	83*	13	/	/	/
Nc1nc(Nc2ccccc2)sc1C(=O)c1ccccc1	-65	/	/	51*	-125	-67
C[C@@H]1CN([C@H](C)CO)C(=O)c2cc(NS(C)(=O)=O)ccc2O[C@H]1CN(C)CC1CCCCC1	/	-3	/	/	-3	-7
SMILES	MITF TRPM1 inh	esBAF inh	MITF act	Wnt act	EWS-Fli inh	PAX8 reporter
Cc1cccc(-n2ncc3c(NCc4ccco4)ncnc32)c1	-40	82*	47	/	/	/
Cc1ncc(CO)c2c1Oc1nc(-c3ccccc3)nc(SCC(=O)Nc3cccc(O)c3)c1C2	4	7	-3	5	0	28
c1ccc(Nc2nc3ccccc3n3nnnc23)cc1	-16	75*	10	13	-64	-113
CCOC(=O)C1CCN(C(=O)c2cc3cc(C)ccc3[nH]2)CC1	-41	19	/	34*	-89	-95
C[C@@H]1CN([C@@H](C)CO)S(=O)(=O)c2ccc(-c3ccccc3)cc2O[C@@H]1CN(C)S(C)(=O)=O	/	0	/	/	-4	/
CCOc1ccc(N=c2scc(-c3ccccc3)n2CCO)cc1	-24	45*	29	12	-107	/
S=C(Nc1ccccc1)Nc1ccc2cn[nH]c2c1	-39	39	38	33*	-88	-98
O=C(NCCc1ccccn1)c1ccc(OC2CCN(CCc3ccccc3)CC2)cc1	-77	8	80*	?	/	-111
C[C@@H]1CN([C@@H](C)CO)C(=O)c2cc(NC(=O)Cc3ccccc3)ccc2O[C@@H](C)CCCCO[C@H]1CN(C)S(=O)(=O)c1ccccc1	/	0	/	/	11	6
COc1ccc([C@H]2CC(=O)C=C(c3cc(Cl)ccc3OC)C2)cc1	18	3	-17	-7	47	32
C[C@@H]1CN([C@@H](C)CO)S(=O)(=O)c2ccc(C#C[C@@H](C)O)cc2O[C@H]1CN(C)Cc1ccc(-c2ccccc2)cc1	/	-6	/	/	44	92*
CO[C@@H]1CN(C)C(=O)c2ccc(NS(=O)(=O)c3cn(C)cn3)cc2OC[C@H](C)N(C)C[C@@H]1C	/	-3	/	/	2	1
CCOc1c2ccoc2nc2c(OC)c(OC)ccc12	/	21	/	0	-64	/
O=C(OCc1ccccc1)N(CCCCN(CCCNCc1ccccc1)C(=O)OCc1ccccc1)CCCNCc1ccccc1	97*	/	-97	-9	?	98*
O=C(Nc1cccc(Cl)c1)N1CCc2ccccc2C1	-70	50*	/	2	-122	-86
COCC(=O)Nc1ccc2c(c1)[C@H]1C[C@H](CC(=O)N3CCN(C)CC3)O[C@H](CO)[C@H]1O2	/	1	/	/	0	-7
CCC(=O)N1[C@H](C#N)[C@H](c2ccccc2-c2ccccc2)[C@H]1CO	/	/	/	/	-1	/
COCC(=O)N1CC2(C1)CN(C(=O)Cc1ccccc1)[C@H](CO)c1c2c2ccc(OC)cc2n1C	/	/	/	/	3	/
O=C(C[C@H]1CC[C@H](NC(=O)CN2CCOCC2)[C@H](CO)O1)NCc1cccc(F)c1	/	1	/	/	-4	11
Cc1cc(C)n(-c2ccc(C(=O)Nc3ccc4c(c3)OCO4)cc2)n1	-66	68*	64	9	/	/
CCCCC(=O)Nc1sc2c(c1C#N)CC(C)(C)OC2	-90	23	91*	22	/	-97
C[C@H]1CN([C@@H](C)CO)C(=O)Cc2cc(NC(=O)CCC(F)(F)F)ccc2O[C@H]1CN(C)Cc1ccc(-c2ccccc2)cc1	/	-2	/	-9	19	19
C[C@@H]1CN([C@H](C)CO)S(=O)(=O)c2ccc(-c3ccc(C#N)cc3)cc2O[C@H]1CN(C)Cc1cccc(F)c1	/	-4	/	/	4	45
